The values below come from PubChem BioAssay (Tox21).

Several values for one entry are separate records, joined by “and”; a condition that tells them apart may be missing. Identical values can stand only once. Records with an inconclusive call do not appear. The source holds several records for some structures; these can differ, active in one and inactive in another. Activity calls are given as the source filed them. Unless noted, calls follow the shape of the dose curve; as a rule, active = well fitted curve in the direction sought with a large enough effect in the repeat runs; inconclusive = weak or mixed curves; inactive = no such curve, though single readings can be large; an effect the other way counts as inactive or inconclusive.

Assay [1] is described as follows: qHTS assay to identify small molecule HDAC inhibitors (AID 1259364).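 Also: wild-type HCT-116 cells with endogenous class I/II HDAC activity; top concentration of the series differs between compounds; nearly all actives have a fitted effect of over 45% in size.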 The essentials: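 HCT-116 wt cells, 1,500/well, overnight attach. Compounds (DMSO) 2 h, 37 °C. HDAC-Glo I/II, 30 min RT. Luminescence.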
For orientation: qHTS replaces the single test concentration by a dilution series.

Assay [2] is described as follows: qHTS assay to identify small molecule HDAC inhibitors - cell viability counter screen (AID 1259365). Also: series mostly up to about 92 µM; nearly all actives have a fitted effect of over 50% in size. The essentials: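 Wild-type HCT-116 cells were seeded at 1,500 per well, incubated overnight at 37 C, then exposed to compounds in DMSO for 2hr. Viability was read by CellTiter-Glo luminescence after 30min at room temperature.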
Assay [3] can be described thus: qHTS assay to identify small molecule agonists of the sonic hedgehog signaling (Shh) pathway - cell viability counter screen (AID 1259366). Also: nearly all actives have a fitted effect of over 50% in size. Also: potency is read from the fitted curve at half-maximal effect. The essentials: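 NIH/3T3-derived 3T3 Gli1-Luc cells (stable Gli1-responsive firefly luciferase reporter) were seeded, rested 4 hr at 37 C/5% CO2, then exposed to compounds in DMSO for 24 hr; viability was read by CellTiter-Fluor fluorescence in the same wells.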

Assay [4] can be described thus: qHTS assay to identify small molecule antagonists of the sonic hedgehog signaling (Shh) pathway - cell viability counter screen (AID 1259367). Also: nearly all actives have a fitted effect of over 55% in size. Also: potency is read from the fitted curve at half-maximal effect. The essentials: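 Viability was read by CellTiter-Fluor fluorescence in the same wells, reagent added 23 hr into compound treatment and incubated 1 hr at 37C. The 3T3 Gli1-Luc reporter cells (2,000/well) received conditioned medium after compound and ran 24 hr.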

The nature of assay [5]: qHTS assay to identify small molecule agonists of the sonic hedgehog signaling (Shh) pathway (AID 1259368; calls by dose curve; also: series mostly up to about 92 µM; nearly all actives have a fitted effect of over 15% in size). The essentials: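 Following a 24 hr incubation with DMSO-dissolved compounds at 37 C, 5% CO2, Gli1-Luc NIH/3T3-derived cells received luciferase reagent for 30 min at room temperature prior to luminescence measurement.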
For assay [6], the target named is Progesterone receptor (Homo sapiens) (UniProt P06401). As to the kind of experiment: qHTS assay to identify small molecule antagonists of the progesterone receptor (PR) signaling pathway (AID 1346795; active = well fitted inhibition curve with a large enough effect in the signal ratio in the repeat runs, not every such curve was filed as active; the % refers to the signal ratio; also: potency is read from the fitted curve at half-maximal effect). The method, boiled down: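 PR-UAS-bla HEK293T cells carrying a UAS-driven beta-lactamase reporter were plated in medium with 2% charcoal-stripped FBS and rested 6 hr at 37C. Compounds were added with 1 nM R5020 (final) for 16 hr, then FRET substrate loaded 2 hr at room temperature.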
Sequence of Progesterone receptor (Homo sapiens) (P06401 whole entry, looked up): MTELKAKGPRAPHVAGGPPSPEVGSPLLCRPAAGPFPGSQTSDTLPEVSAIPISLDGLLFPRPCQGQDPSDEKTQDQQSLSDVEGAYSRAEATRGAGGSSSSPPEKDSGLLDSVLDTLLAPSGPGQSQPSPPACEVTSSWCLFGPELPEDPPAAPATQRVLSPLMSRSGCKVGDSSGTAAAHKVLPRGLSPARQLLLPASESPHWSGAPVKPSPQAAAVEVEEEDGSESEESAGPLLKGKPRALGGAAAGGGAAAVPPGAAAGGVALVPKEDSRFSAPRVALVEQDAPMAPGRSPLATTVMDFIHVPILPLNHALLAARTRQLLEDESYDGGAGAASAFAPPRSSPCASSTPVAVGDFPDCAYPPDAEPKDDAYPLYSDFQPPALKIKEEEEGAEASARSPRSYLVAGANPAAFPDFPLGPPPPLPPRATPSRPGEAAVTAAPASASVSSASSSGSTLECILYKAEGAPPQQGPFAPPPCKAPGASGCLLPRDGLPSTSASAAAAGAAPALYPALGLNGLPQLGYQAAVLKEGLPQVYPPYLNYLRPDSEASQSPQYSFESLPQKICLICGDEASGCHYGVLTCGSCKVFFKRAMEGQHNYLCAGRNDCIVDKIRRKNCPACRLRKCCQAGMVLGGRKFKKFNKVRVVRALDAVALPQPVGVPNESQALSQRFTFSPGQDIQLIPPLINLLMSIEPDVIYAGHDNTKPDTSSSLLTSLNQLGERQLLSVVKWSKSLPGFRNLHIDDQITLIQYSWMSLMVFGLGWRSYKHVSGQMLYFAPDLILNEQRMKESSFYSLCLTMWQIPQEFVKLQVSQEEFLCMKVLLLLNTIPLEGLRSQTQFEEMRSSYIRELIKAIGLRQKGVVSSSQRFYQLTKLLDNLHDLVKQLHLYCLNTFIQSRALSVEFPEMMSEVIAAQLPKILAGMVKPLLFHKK

Assay [7] in a line: qHTS assay to identify small molecule antagonists of the sonic hedgehog signaling (Shh) pathway (AID 1259369; calls by dose curve; also: nearly all actives have a fitted effect of over 45% in size; also: potency is read from the fitted curve at half-maximal effect). The method, boiled down:
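Read-out is luminescence from a firefly luciferase gene controlled by the Gli1 response element, in 3T3Gli1-Luc cells pre-incubated 4hr then exposed to compounds and conditioned medium for 24hr.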

Assay [8] can be described thus: qHTS assay to identify small molecule agonists of the androgen receptor (AR) signaling pathway in the presence of an antagonist - cell viability counter screen (AID 1259379). Also: nearly all actives have a fitted effect of over 25% in size. Also: potency is read from the fitted curve at half-maximal effect. The essentials:
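Each compound was tested at 15 concentrations on MDA-kb2 cells in the presence of 3.0uM nilutamide. Viability was measured by CellTiter-Fluor fluorescence after a 16 hr incubation at 37C in a CO2-free atmosphere.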

Assay [9] is described as follows: qHTS assay to identify small molecule agonists of the estrogen receptor beta (ER-beta) signaling pathway - cell viability counter screen (AID 1259380). Also: nearly all actives have a fitted effect of over 30% in size. Also: potency is read from the fitted curve at half-maximal effect. The essentials: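 Compounds dissolved in DMSO were pin-transferred onto ER-beta-UAS-bla HEK293T cells that had settled 6 hr, and exposure ran 16 hr at 37C. Following the reporter read, CellTiter-Glo luminescence after 30 min at room temperature indicated cytotoxicity.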

Assay [10] in a line: qHTS assay to identify small molecule antagonists of the estrogen receptor beta (ER-beta) signaling pathway - cell viability counter screen (AID 1259382). Also: nearly all actives have a fitted effect of over 55% in size. Also: potency is read from the fitted curve at half-maximal effect. The method, boiled down:
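CellTiter-Glo ATP luminescence measured after the LiveBLAzer read in the same wells; ER-beta-UAS-bla HEK293T cells, 16 hr compound treatment with 1nM 17-beta-estradiol agonist at 37C, 5% CO2.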

A short description of assay [11]: qHTS assay to identify small molecule agonists of the estrogen receptor alpha (ER-alpha) signaling pathway in the presence of an antagonist - cell viability counter screen (AID 1259386).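 Also: cells exposed to compounds for 22 h at 37 °C before the viability read; nearly all actives have a fitted effect of over 30% in size.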 Also: potency is read from the fitted curve at half-maximal effect. The method, boiled down: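 Using estrogen-depleted VM7Luc4E2 cells, the 15-concentration compound series was applied together with 10.0nM ICI-182,780 and incubated 22hr at 37C/5% CO2. Cell viability was then scored by CellTiter-Fluor.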

Assay [12] deals with Progesterone receptor (Homo sapiens) (UniProt P06401). Briefly: qHTS assay to identify small molecule agonists of the progesterone receptor (PR) signaling pathway (AID 1346784; calls by dose curve; also: nearly all actives have a fitted effect of over 30% in size). The method, boiled down: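 PR-UAS-bla HEK 293T cells carrying a UAS-driven beta-lactamase reporter were seeded in medium with 2% charcoal-stripped FBS, preincubated 6 hr at 37C, then exposed to compounds in DMSO for 16 hr; agonism was read by LiveBLAzer B/G FRET fluorescence.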

Assay [13] in a line: qHTS assay to identify small molecule agonists or antagonists of the thyroid stimulating hormone receptor (TSHR) signaling pathway - wild type cell line counter screen (AID 1259384; calls by dose curve). The method, boiled down:
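Counter screen in untransfected Hek293: compounds (15-point titration, triplicate) plus phosphodiesterase inhibitor Ro20-1724 added after 18 h plating; 30 min RT. Intracellular cAMP via competitive d2/cryptate immunoassay, 1 h incubation.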

Assay [14] concerns the target Thyrotropin receptor (Homo sapiens) (UniProt P16473). Briefly: qHTS assay to identify small molecule antagonists of the thyroid stimulating hormone receptor (TSHR) signaling pathway (AID 1259385; calls by dose curve; also: nearly all actives have a fitted effect of over 20% in size). The method, boiled down:
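Antagonist mode: compound-treated TSHR-expressing HEK293 cells were stimulated with 1.5 ng/mL TSH (final) in presence of Ro20-1724 for 30 min at RT. HTRF cAMP detection after 1 h; each compound tested at 15 concentrations, triplicate.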
% is scaled to controls: 0 for no effect and ±100 for the full control effect.

Sequence of Thyrotropin receptor (Homo sapiens) (P16473 whole entry, looked up): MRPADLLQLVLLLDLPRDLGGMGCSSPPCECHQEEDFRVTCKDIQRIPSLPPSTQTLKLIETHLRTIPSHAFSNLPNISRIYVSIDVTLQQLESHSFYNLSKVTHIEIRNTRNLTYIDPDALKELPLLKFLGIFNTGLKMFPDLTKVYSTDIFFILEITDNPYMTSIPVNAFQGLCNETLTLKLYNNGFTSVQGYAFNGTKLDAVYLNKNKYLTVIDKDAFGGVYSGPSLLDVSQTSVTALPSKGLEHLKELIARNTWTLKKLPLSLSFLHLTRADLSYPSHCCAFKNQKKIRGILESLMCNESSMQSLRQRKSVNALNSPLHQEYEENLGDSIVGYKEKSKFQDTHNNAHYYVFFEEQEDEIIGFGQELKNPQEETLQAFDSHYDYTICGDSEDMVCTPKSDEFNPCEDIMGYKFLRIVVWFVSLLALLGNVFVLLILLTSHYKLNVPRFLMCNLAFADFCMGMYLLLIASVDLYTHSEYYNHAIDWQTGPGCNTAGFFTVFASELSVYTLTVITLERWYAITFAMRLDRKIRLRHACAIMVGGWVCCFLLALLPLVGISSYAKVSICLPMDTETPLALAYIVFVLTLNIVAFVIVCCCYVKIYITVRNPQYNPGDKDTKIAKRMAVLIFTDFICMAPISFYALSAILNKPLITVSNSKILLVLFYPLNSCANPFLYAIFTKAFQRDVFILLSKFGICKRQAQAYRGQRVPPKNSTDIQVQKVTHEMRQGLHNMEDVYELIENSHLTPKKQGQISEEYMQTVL

Turning to `CCCCCCCCCCCCn1cc[n+](C)c1`, the Potency result in [1] and in assay [2] was “inactive” throughout. The Potency in assay [3] was 27.3 µM (active) [middle of 6 runs]; in assay [4], 31.2 µM (active) [middle of 5 runs]; in assay [6], 27.5 µM (active) [middle of 4 runs]. For the same molecule, the molecule was called inactive in assay [5].
On to `CCCCn1cc[n+](C)c1C`, for which the Potency result in assay [1], in assay [2], in [3], in assay [4], in assay [7] and in [8] was “inactive” each time. In addition, the Potency entry in [9], in [10], in assay [11] and in assay [6] was “inactive” throughout. Also, the molecule was classed as inactive in assay [5].
Turning to `O=C(O)c1ccccc1O`, the Potency result in assay [1], in assay [2], in [3], in assay [4], in [7] and in assay [8] was “inactive” throughout. Also, the Potency entry in [9], in assay [10], in assay [11], in [12] and in assay [6] was “inactive” in each case. For the same molecule, the result in [5] was inactive.
With `O=[N+]([O-])O`, the Potency result in [1], in assay [2], in [3], in assay [4], in [7] and in assay [8] was “inactive” each time. Further, the Potency entry in [9], in assay [10], in assay [13], in [14] and in [6] was “inactive” each time. Also, the outcome in assay [5] was inactive.
Turning to `CCCCCC[n+]1ccccc1`, the Potency result in assay [1], in assay [2], in assay [3], in assay [4], in assay [8] and in assay [9] was “inactive” in each case. Also, the Potency entry in assay [10], in assay [11] and in [6] was “inactive” throughout. Moreover, the molecule was classed as inactive in [5]. For the same molecule, the Potency in assay [7] is 13.8 µM (active) and 17.3 µM (active) and inactive.
For the molecule `CC[n+]1ccccc1`, the Potency result in assay [1], in assay [2], in assay [3], in assay [4], in assay [10] and in assay [13] was “inactive” in each case. For the same molecule, the Potency entry in [14] and in assay [6] was “inactive” each time. Further, the molecule was called inactive in [5]. In addition, the Potency entry in assay [7] is “inactive and 429 nM (active)”; in assay [8] it was “inactive and 24.1 µM (active)”; in [9], “inactive and 60.6 µM (active)”; in assay [11], “inactive and 42.9 µM (active)”.
Regarding `O=c1nc(O)n(Cl)c(=O)n1Cl`, the Potency entry in assay [1], in [2], in [3], in assay [4], in assay [7] and in assay [8] was “inactive” throughout. Also, the Potency entry in [9], in [10], in [12] and in assay [6] was “inactive” in each case. The call in assay [5] was inactive.
For the molecule `CCCC[n+]1cccc(C)c1`, the Potency entry in assay [1], in [2], in [3], in assay [4], in assay [7] and in assay [8] was “inactive” in each case. Moreover, the Potency result in assay [9], in [10], in assay [12] and in assay [6] was “inactive” each time. Also, the molecule was called inactive in [5].
Take `CCCCCCCCCCCCOS(=O)(=O)O`: the Potency entry in assay [1], in assay [2], in assay [3], in [4], in [7] and in assay [8] was “inactive” each time. The Potency result in [12] and in [6] was “inactive” each time. For the same molecule, in assay [5], the molecule was classed as inactive. Further, the Potency in [10] was 54.5 µM (active) and inactive.
